# pPAFAH FP inh – inhibitors of human plasma PAF acetylhydrolase (pPAFAH). Q13093. recombinant pPAFAH, FP-rhodamine probe fluorescence polarization. inhibition, % at 3.39 µM. hit rate 1.5% among 330,000;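 active = inhibition above the mean inhibition across the screen plus 3 SD, cut at about 25% in these data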;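 also: inhibitors block binding of the rhodamine activity-based probe so polarization drops; 0% = enzyme with DMSO and 100% = wells lacking pPAFAH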
# GSTO1 counter – counter-screen for RBBP9 inhibitors: inhibitors of human GSTO1 | P78417 | recombinant GSTO1, activity-based probe fluorescence polarization | inhibition, % at 5.96 µM | hit rate 1.1% among 300,000 | AID 1974;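 active = inhibition above the campaign mean inhibition plus 3 SD, cut at about 35% in these data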;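 also: 0% = GSTO1-1 with DMSO and 100% = wells lacking GSTO1-1 enzyme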
# Target sequence (P78417 whole entry, looked up): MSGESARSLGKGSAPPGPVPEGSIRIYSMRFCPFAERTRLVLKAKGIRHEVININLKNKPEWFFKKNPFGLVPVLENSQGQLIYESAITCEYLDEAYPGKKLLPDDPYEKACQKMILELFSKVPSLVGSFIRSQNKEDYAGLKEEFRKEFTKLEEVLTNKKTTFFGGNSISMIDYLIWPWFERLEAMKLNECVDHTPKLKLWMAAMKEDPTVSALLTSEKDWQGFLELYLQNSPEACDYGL
# PME-1 inh – blocks human protein phosphatase methylesterase 1 | recombinant PME-1, FP-Rh probe fluorescence polarization | inhibition, % at 5.9 µM | AID 2130 | hit rate 0.53% among 320,000;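 active = inhibition above the campaign mean of all compounds plus 3 SD, cut at about 26% in these data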;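 also: competitive labeling of PME-1 active site by serine hydrolase directed probe; 0% = PME-1 with DMSO and 100% = wells lacking PME-1 enzyme; inhibitors block probe labeling so polarization falls and inhibition rises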
# Target sequence (Q9Y570 whole entry, looked up): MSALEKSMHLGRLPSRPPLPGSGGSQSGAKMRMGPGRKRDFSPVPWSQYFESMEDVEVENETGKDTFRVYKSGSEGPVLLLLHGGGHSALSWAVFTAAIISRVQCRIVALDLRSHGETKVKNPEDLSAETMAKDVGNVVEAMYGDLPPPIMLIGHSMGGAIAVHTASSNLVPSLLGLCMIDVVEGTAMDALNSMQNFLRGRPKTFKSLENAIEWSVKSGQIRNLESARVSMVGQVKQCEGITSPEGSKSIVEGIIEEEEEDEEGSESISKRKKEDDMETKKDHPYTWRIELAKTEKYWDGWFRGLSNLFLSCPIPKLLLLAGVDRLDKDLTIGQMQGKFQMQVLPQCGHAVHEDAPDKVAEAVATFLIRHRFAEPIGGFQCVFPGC
# PAD4 inh – inhibitors of human PAD4. Q9UM07. recombinant PAD4, RCA probe fluorescence polarization. inhibition, % at 6.36 µM. hit rate 0.41% among 330,000;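 active = percent inhibition above a cutoff equal to the mean of all tested compounds plus 3 SD, cut at about 15% in these data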;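 also: 0% = PAD4 with RCA probe and DMSO and 100% = probe without PAD4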
# Fam108B inh – Fam108B inhibition, counter-screen for RBBP9 inhibitors. AID 1947. inhibition, % at 9.51 µM. hit rate 0.33% among 300,000. recombinant Fam108B, FP-Rh probe fluorescence polarization;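 active = inhibition above the screen mean inhibition plus 3 SD, computed separately per campaign, cut at about 18% in these data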;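 also: inhibitors lower polarization as less probe binds the enzyme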
# pPAFAH confirm – confirmation of human plasma PAF acetylhydrolase (pPAFAH) inhibitors; recombinant pPAFAH, FP-Rh probe fluorescence polarization; hit rate 72% among 2,300; shares compounds with pPAFAH FP inh; inhibition, % at 3.39 µM;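 active = mean inhibition of the triplicate above the hit cutoff set for the earlier primary screen, cut at about 25% in these data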;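 also: 0% = enzyme with DMSO and 100% = wells lacking pPAFAH enzyme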
# * marks the source's active call; other numbers are inactive results; / = no result shown. This is a sample that favours compounds with a hit; in the whole collection about 2.3% have one here.
SMILES,pPAFAH FP inh,GSTO1 counter,PME-1 inh,PAD4 inh,Fam108B inh,pPAFAH confirm
Cc1ccc(S(=O)(=O)N[C@H](C(=O)N2CCC(C(=O)N[C@@H](CCC(N)=O)C(=O)O)CC2)C(C)C)cc1,2,2,-2,3,2,/
COc1ccc(-n2c(C)cc(/C=C3\SC(=O)NC3=O)c2C)cc1,40*,5,-5,-6,4,23
O=C(CSc1nnc(CNC(=O)c2ccccc2)o1)Nc1ccc2c(c1)OCCO2,2,0,-6,1,0,/
COc1cccc(-c2nc(CS(=O)(=O)CC(=O)NC3CCCCC3C)c(C)o2)c1 (stereo unspecified),-2,13,-4,-2,4,/
CCc1ccc(C2C(C#N)=C(N)SC(N)=C2C#N)s1,11,-35,-20,-20,-17,/
C=CCN=C(NC#N)SCC(=O)c1cccc(OC)c1,61*,12,6,2,1,10
O=C(Cc1coc2cc3c(cc12)CCC3)OCC(=O)N1CCCC1=O,2,3,1,5,5,/
CC1CCN(C2=C(NS(=O)(=O)c3ccc(Br)cc3)C(=O)c3ccccc3C2=O)CC1,9,32,3,-9,4,/
Cc1cc(C)cc(C(=O)NCC(=O)OCc2c(C)noc2C)c1,37*,1,0,0,0,5
O=C(N/N=C1/CC2CCC1C2)c1cc2ccccc2cc1O (stereo unspecified),46*,-8,10,-4,4,4
CCOC(=O)Cc1csc(SCC(=O)Nc2nccs2)n1,2,3,3,1,-4,/
COc1cc(/C=N/NC(=O)CCn2nnc3ccccc32)ccc1O,6,-1,6,-2,0,/
N#C/C(=C\c1ccc([N+](=O)[O-])o1)C(=O)Nc1ccc(F)cc1,44*,6,-5,-16,-12,24
C#C[C@]1(OC(C)=O)CCC2C3CCC4=CC(=O)CC[C@@H]4C3CC[C@@]21C (stereo partly specified),0,-4,-8,0,2,/
COc1ccc(NC(=O)CSc2sc3c(O)cc(=O)[nH]c3c2C#N)c(OC)c1,36*,32,-16,-5,5,14
COc1ccc(C)cc1NC(=O)NNC(=O)c1cc2ccccc2cc1O,48*,3,26*,-8,12,52*
CCCN(CC1CC1)C(=O)CSc1nnc(-c2cc(-c3cccs3)nc3ccccc23)o1,0,3,6,-4,-12,/
CCOC(=O)C1(Cc2ccc(Cl)cc2)CCN(C(=O)CCc2ccncc2)CC1,3,4,-1,-2,0,/
Cc1ccc(O)c(C=Nc2cc(C)ccc2O)c1,16,17,-3,-13,1,/
CCCC(=O)OCCNc1cc(SCc2ccco2)c2nonc2c1[N+](=O)[O-],78*,23,4,4,6,5
CN(C)S(=O)(=O)c1ccc(NC(=O)CN2C(=O)NC(Cc3ccccc3)C2=O)cc1 (stereo unspecified),-3,/,-3,2,/,/
CCCc1ccc2oc(C(=O)N3CCC(O)CC3)c(C)c2c1,39*,3,-2,0,1,23
N#C/C(=C\c1ccc2c(c1)OCO2)C(N)=S,2,19,-4,0,0,/
O=C1c2cc(Br)ccc2N(Cc2ccc(Br)cc2)S(=O)(=O)C1c1cc(Cl)c(Cl)cc1[N+](=O)[O-] (stereo unspecified),45*,/,/,-1,/,55*
Nc1nc(SCc2ccccc2)n[nH]1,47*,14,-4,0,-2,1
SMILES,pPAFAH FP inh,GSTO1 counter,PME-1 inh,PAD4 inh,Fam108B inh,pPAFAH confirm
Cc1ccc(NC(=O)c2oc3ccccc3c2COC(C)C)cc1S(=O)(=O)N1CCOCC1,-3,/,/,2,/,/
CC1=Nc2ccccc2/C1=C/c1sc(=N)n(-c2nccs2)c1O,56*,10,39*,-7,13,51*
CC1=NN(Cc2ccccc2)C(=O)C1C(c1ccc(Cl)cc1)C(C#N)C#N (stereo unspecified),5,16,-4,-3,8,/
O=C(CNc1ccccc1)Nc1cccc2ccccc12,4,13,2,-5,-3,/
COc1cc(Cl)cc(C(c2c(C(=O)O)[nH]c3ccccc23)c2c(C(=O)O)[nH]c3ccccc23)c1O,12,22,-2,2,6,/
CCN(Cc1ccccc1)C(=O)Cn1c(=O)n(CC(=O)N2CCCCC2)c(=O)c2sccc21,2,6,-6,5,0,/
Nc1cc(-c2nn[nH]n2)ccc1F,43*,14,-3,-2,11,11
COc1cc(/C=C(\C#N)C(=O)c2ccc(O)c(O)c2)cc(I)c1O,79*,45*,-24,-32,-3,71*
Cc1n[nH]c(C)c1S(=O)(=O)N1CCN(C(=O)c2ccco2)CC1,-2,0,3,-3,1,/
CCOc1ccccc1NC(=O)C(OC(=O)c1ccc(NC(=O)CC#N)cc1)c1ccccc1 (stereo unspecified),5,-78,-54,-4,-29,/
Cc1nc2cc(C(=O)OCC(=O)Nc3cccc(Cl)c3)ccc2n1-c1ccccc1,43*,-13,-20,-2,-10,41*
N#CCCN(C(=O)COC(=O)c1ccc(S(=O)(=O)Nc2ccccc2)cc1)c1ccccc1,35*,2,-5,2,-3,18
CCOc1ccc(C2C3=C(CC(C)(C)CC3=O)N(CC(=O)O)C3=C2C(=O)CC(C)(C)C3)cc1OCC,4,-5,3,2,0,/
CCOc1ccc(NS(=O)(=O)c2ccc(C(=O)NCC3(N(C)C)CCCCC3)cc2)cc1,52*,22,4,-13,-3,45*
CC1(OC(=O)C2CCCC2)C(=O)C=C2C=C(c3ccsc3)N(Cc3ccc4c(c3)OCO4)C=C2C1=O (stereo unspecified),17,12,5,-10,7,/
CCCCCn1c(SCC2CCCO2)nc2cc(C(=O)N3CCC(C(N)=O)CC3)ccc2c1=O (stereo unspecified),42*,-6,-1,1,-4,23
O=C(COC(=O)Cc1ccsc1)Nc1ccccc1Cl,19,/,-8,-6,/,/
Cc1ccc(CN2CC(C(=O)N3CCN(c4ccccc4Cl)CC3)CC2=O)cc1 (stereo unspecified),0,/,3,-5,/,/
c1cc2c(cc1C1CCCCC1)c1c3n2CCCNC3CCC1 (stereo unspecified),45*,8,-6,2,6,20
Cc1ccccc1NC(=O)c1sc2nc3c(c(-c4ccco4)c2c1N)CCC3,36*,8,7,-2,1,24
Cc1nc2ccc(N)cc2s1,1,7,-5,-1,3,/
COc1ccc(C)cc1Nc1n[n+](-c2ccccc2)c(-c2c(Cl)cccc2Cl)s1,53*,17,9,3,5,53*
Fc1ccc(-[n+]2nc(Nc3ccccc3)sc2-c2c(Cl)cccc2Cl)cc1,51*,2,0,5,9,22
CSCc1ccc(C(=O)NC2CC(C)(C)Cc3c2cnn3-c2ccc(F)cc2)o1 (stereo unspecified),9,1,-2,0,2,/
CC(OC(=O)CCCN=C1NS(=O)(=O)c2ccccc21)C(=O)N(C)c1ccccc1 (stereo unspecified),68*,-5,2,-4,1,0

# High-throughput results deposited in PubChem by The Scripps Research Institute Molecular Screening Center.
